From PubChem
An excerpt weighted towards active compounds, which were near 12% of everything screened.
HP1b binding inh: HTS for Inhibitors of HP1-beta Chromodomain Interactions with Methylated Histone Tails. Potency, µM (titrated, usually from 114 µM), hits mostly inhibitors. AlphaScreen HP1-beta / biotin-H3K9me3 peptide binding. AID 540317, 2011. Chromobox protein homolog 1 (Homo sapiens), P83916. hit rate 0.56% among 390,000; further: nearly all actives have a fitted effect of over 70% in size
Target sequence (P83916 whole entry, looked up): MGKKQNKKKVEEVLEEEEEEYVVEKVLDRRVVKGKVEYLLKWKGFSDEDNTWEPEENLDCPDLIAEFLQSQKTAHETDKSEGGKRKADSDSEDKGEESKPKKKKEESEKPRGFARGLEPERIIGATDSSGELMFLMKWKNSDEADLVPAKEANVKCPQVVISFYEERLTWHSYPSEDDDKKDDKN
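AlphaScreen: HP1-beta (50 nM) preformed 30 min with biotin-H3(1-18)K9me3 peptide (50 nM) in PBS pH 7.4, 0.01% Tween-20. Compound added for 30 min at RT, then streptavidin donor/nickel chelate acceptor beads (10 ug/mL) for 30 min.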
PI5P4Ka inh: qHTS for Inhibitors of phosphatidylinositol 5-phosphate 4-kinase (PI5P4K); PI5P4Kalpha enzyme, ADP-Glo luminescence, 60 min; hits give low values; Phosphatidylinositol 5-phosphate 4-kinase type-2 alpha (Homo sapiens), P48426; max response, %; hit rate 1.2% among 330,000; active means max response of -50% or lower; inconclusive means between -30% and -50%; inactive means -30% or higher; further: value at the top dose of about 77 µM
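Human PI5P4Kalpha with substrate in 0.038 M HEPES pH 7.4, 0.28 mM EGTA, 0.1% CHAPS, 5% DMSO; reaction started with 5 microM ATP (final), 60 min at room temperature. ADP formed read by ADP-Glo luminescence.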
BAZ2B inh: qHTS Assay for Inhibitors of BAZ2B. Bromodomain adjacent to zinc finger domain protein 2B (Homo sapiens), Q9UIF8. AlphaScreen BAZ2B-H3K14Ac peptide displacement. Potency, µM (highest dose often 114 µM), most hits filed as inhibitors. hit rate 4.4% among 360,000; further: nearly all actives have a fitted effect of over 60% in size
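BAZ2B (50 nM) with biotin-H3(5-23)K14Ac peptide (50 nM) in PBS pH 7.4, 0.01% Tween-20, preformed 30 min, then compound 30 min at room temperature; top concentration 110uM. AlphaScreen streptavidin donor/nickel chelate acceptor beads (10 ug/mL final), 20 min dark, signal read.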
G9a block: qHTS Assay for Inhibitors of Histone Lysine Methyltransferase G9a | Histone-lysine N-methyltransferase EHMT2 (Homo sapiens), Q96KQ7 | G9a H3K9 monomethylation, AlphaScreen, 2 h | Potency, µM (doses to about 102 µM), actives largely listed as inhibitors | hit rate 8.8% among 350,000 | AID 504332, 2011; further: nearly all actives have a fitted effect of over 75% in size
Target sequence (Q96KQ7 913-1193 limits assumed): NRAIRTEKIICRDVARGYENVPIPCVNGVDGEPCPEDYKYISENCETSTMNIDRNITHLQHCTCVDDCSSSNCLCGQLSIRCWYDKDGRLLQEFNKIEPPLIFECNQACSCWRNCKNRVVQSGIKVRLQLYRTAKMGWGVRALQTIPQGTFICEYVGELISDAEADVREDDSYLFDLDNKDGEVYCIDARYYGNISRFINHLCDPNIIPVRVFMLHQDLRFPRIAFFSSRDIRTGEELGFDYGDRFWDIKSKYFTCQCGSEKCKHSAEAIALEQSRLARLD
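Using a bead-based AlphaScreen, monomethylated H3K9 product from 2 h room-temperature reactions (G9a 20 nM, peptide 500 nM, SAM 20 uM) was detected with 0.5 ug/mL rabbit anti-H3K9me1 antibody.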
JMJD2A Tudor: qHTS Assay for Inhibitors of JMJD2A-Tudor Domain. Potency, µM (doses to about 114 µM), most hits filed as inhibitors. AlphaScreen JMJD2A-Tudor / H3K4me3 peptide binding. hit rate 4.4% among 390,000; further: nearly all actives have a fitted effect of over 50% in size
PLK1 PBD inh: qHTS for Inhibitors of PLK1-PDB (polo-like kinase 1 - polo-box domain): Primary Screen; Potency, µM, most hits filed as inhibitors; AID 720504, 2013; Serine/threonine-protein kinase PLK1 (Homo sapiens), P53350; Plk1 PBD binding of FITC phosphopeptide, fluorescence polarization; hit rate 2.8% among 360,000; further: series mostly up to about 57 µM; nearly all actives have a fitted effect of over 65% in size
Of the large screens only hits and unclear results are named; the others gave an inactive call. Unless noted, the call rests on the fitted dose curve; in most records, active means well fitted curve in the direction sought with a large enough effect; inconclusive means small, poorly fitted or top-dose-only effect, or another doubt; inactive means no such curve, though single readings can be large; an effect the other way counts as inactive or inconclusive.

CCOC(=O)c1nn(-c2ccc(F)cc2)c2c1CC/C2=C/c1ccccc1	G9a block 70.8µM
O=C(O)CNC(=O)c1ccccc1I	none (no result: HP1b binding inh, PI5P4Ka inh, BAZ2B inh, JMJD2A Tudor, PLK1 PBD inh)
O=C(N/N=C/c1ccc(Cl)cc1Cl)c1cccc(N2CCCC2=O)c1	none
COc1ccccc1-c1cncnc1NCc1cnc(C)cn1	none (no result: HP1b binding inh, PI5P4Ka inh, BAZ2B inh, JMJD2A Tudor, PLK1 PBD inh)
C=C(C)CSc1nc2nc(C)c(Br)cc2[nH]1	G9a block 7.1µM (no result: HP1b binding inh, PI5P4Ka inh, JMJD2A Tudor, PLK1 PBD inh)
COC(=O)C1=C(C)N(Cc2ccccc2)C(=NCC(C)C)N[C@H]1c1cccc(C(F)(F)F)c1	JMJD2A Tudor 35µM (no result: BAZ2B inh, G9a block)
O=C(CSc1nnc(-c2cccc(Cl)c2)o1)Nc1ccc2c(c1)OCCO2	none
O=C(NCC1CCCO1)C(c1ccc(F)cc1)N(CC1CCCO1)C(=O)c1ccc(-c2ccccc2)[nH]1 (stereo not given)	BAZ2B inh 40µM (no result: G9a block)
O=C1C(=O)N(c2ccccn2)C(c2ccc(Br)cc2)/C1=C(/O)c1ccc(Br)cc1 (stereo not given)	G9a block 44.7µM
CCOc1ccc(CCNC(=O)c2ccc3c(c2)nc2n3CCOC2)cc1OCC	none (no result: PI5P4Ka inh, PLK1 PBD inh)
CC(C)(C)c1csc(NC(=O)Cn2cnc3ccccc3c2=O)n1	HP1b binding inh inconclusive, G9a block inconclusive, JMJD2A Tudor inconclusive, PLK1 PBD inh 13µM
O=C(Oc1ccc(N(Cc2cccs2)C2=NS(=O)(=O)c3ccccc32)cc1)c1ccco1	none
COc1ccc(Cl)cc1S(=O)(=O)Nc1cccc(-c2ccc(N3CCCC3)nn2)c1	none (no result: PI5P4Ka inh, PLK1 PBD inh)
CC(=O)CSc1nc2cc3c(cc2cc1C#N)OCCO3	G9a block 1µM
CC(=O)Nc1ccc(C(=O)NNS(=O)(=O)c2ccc(C)cc2)cc1	BAZ2B inh 50µM, G9a block 20µM
Clc1cccc(CSc2nncn3c2cc2sccc23)c1	none (no result: PI5P4Ka inh, PLK1 PBD inh)
COc1cc(C)c(C(=O)Oc2cc(C)c(C(=O)O)c(O)c2C)c(OC)c1C	G9a block inconclusive, PLK1 PBD inh 38µM
CC(OCCN(C)C)C(=O)C12CC3CC(CC(C3)C1)C2 (stereo not given)	none
O=C(O)c1cnccn1	HP1b binding inh inconclusive, BAZ2B inh 45µM, G9a block 8.9µM, JMJD2A Tudor 25µM
Cc1csc2nc(SCC(=O)Nc3ccccc3F)[nH]c(=O)c12	none (no result: G9a block)
Cc1ccc(OCC(COCc2ccccc2)NC(C)C)cc1 (stereo not given)	HP1b binding inh inconclusive, JMJD2A Tudor 1.4µM (no result: BAZ2B inh, G9a block)
CCN(CC)S(=O)(=O)c1ccc(NN)nc1	JMJD2A Tudor 20µM, PLK1 PBD inh 24µM (no result: BAZ2B inh)
CCN(C(=O)COC(=O)c1nc(Cl)ccc1Cl)C1CCS(=O)(=O)C1 (stereo not given)	G9a block 1.41µM
COC(=O)c1ccc(Cn2cc([N+](=O)[O-])cn2)cc1	none
CCOc1ccc(C(=O)Nc2ccccc2OCc2cc(=O)n3ccccc3n2)cc1	none (no result: PI5P4Ka inh, PLK1 PBD inh)
O=C(NC1CC(=O)N(c2ccc(F)cc2)C1)C1CC1 (stereo not given)	none (no result: PI5P4Ka inh, PLK1 PBD inh)
Cc1ccccc1Nc1c(-c2cccnc2)nc2cccc(C)n12	BAZ2B inh inconclusive
